Rows were chosen to be rich in hits. Some 9.2% of all compounds tested hit in one or more screens of this group.
ELG1 genotox: qHTS screen for small molecules that induce genotoxicity in human embryonic kidney (HEK293T) cells expressing luciferase-tagged ELG1; Potency, µM (top dose mostly 46 µM), most hits filed as activators; 330,000 compounds, 1.3% hits; HEK293T ELG1-luciferase reporter, luminescence, 16 h; note: nearly all actives have a fitted effect of over 60% in size
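DMSO vehicle served as control against compound-treated ELG1-luciferase HEK293T cells; exposure lasted 16 hr at 37 °C and 5% CO2, followed by ONE-Glo luminescence detection after 30 min.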
Rab9 promoter act: qHTS Assay for Rab9 Promoter Activators. Huh7 Rab9 promoter-luciferase reporter, luminescence, 24 h. Potency, µM (doses to about 9.22 µM), hits mostly activators. 320,000 compounds, 2.8% hits; note: nearly all actives have a fitted effect of over 60% in size
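Stable Rab9-luc Huh7, 1500 cells/well, 2 h settle; cmpd in DMSO, 24 h, 37 °C/5% CO2; luciferase reagent 10 min RT; luminescence.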
SMN2 splice up: qHTS Assay for Enhancers of SMN2 Splice Variant Expression | HEK293 SMN2-luciferase splicing reporter, luminescence, 30-36 h | Potency, µM (series often up to 46.1 µM), most hits filed as activators | 210,000 compounds, 2.8% hits; note: nearly all actives have a fitted effect of over 55% in size
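HEK293 cells carry an SMN2 […]–luciferase reporter in which exon 7 inclusion puts luciferase in frame. Cells were plated 10-12 h before compound addition, then incubated 30-36 h at 37C. ONE-Glo luminescence was read; sodium butyrate at 4.5 mM final served as control.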
ELG1 repair inh: qHTS screen for small molecules that inhibit ELG1-dependent DNA repair in human embryonic kidney (HEK293T) cells expressing luciferase-tagged ELG1; Potency, µM (highest dose often 46.1 µM), hits mostly inhibitors; HEK293T ELG1-luciferase reporter, luminescence, 16 h; DNA damage induced by 5-fluorouridine; 330,000 compounds, 2.3% hits; note: nearly all actives have a fitted effect of over 55% in size
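Step one: seed 2,000 cells per well. Step two: pin-transfer compound or DMSO alongside 5-fluorouridine. Step three: incubate 16 hr, 37 °C, 5% CO2. Step four: add ONE-Glo, wait 30 min, read luminescence.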
FLuc modulator: qHTS profiling assay for firefly luciferase inhibitor/activator using purifed enzyme and Km concentrations of substrates (counterscreen for miR-21 project) | 360,000 compounds, 6.9% hits | AID 588342, 2011 | purified FLuc, Km substrates, luminescence inhibition | Potency, µM (doses to about 57.5 µM), usual class: inhibitors; note: nearly all actives have a fitted effect of over 55% in size
Target sequence (P08659 whole entry, looked up): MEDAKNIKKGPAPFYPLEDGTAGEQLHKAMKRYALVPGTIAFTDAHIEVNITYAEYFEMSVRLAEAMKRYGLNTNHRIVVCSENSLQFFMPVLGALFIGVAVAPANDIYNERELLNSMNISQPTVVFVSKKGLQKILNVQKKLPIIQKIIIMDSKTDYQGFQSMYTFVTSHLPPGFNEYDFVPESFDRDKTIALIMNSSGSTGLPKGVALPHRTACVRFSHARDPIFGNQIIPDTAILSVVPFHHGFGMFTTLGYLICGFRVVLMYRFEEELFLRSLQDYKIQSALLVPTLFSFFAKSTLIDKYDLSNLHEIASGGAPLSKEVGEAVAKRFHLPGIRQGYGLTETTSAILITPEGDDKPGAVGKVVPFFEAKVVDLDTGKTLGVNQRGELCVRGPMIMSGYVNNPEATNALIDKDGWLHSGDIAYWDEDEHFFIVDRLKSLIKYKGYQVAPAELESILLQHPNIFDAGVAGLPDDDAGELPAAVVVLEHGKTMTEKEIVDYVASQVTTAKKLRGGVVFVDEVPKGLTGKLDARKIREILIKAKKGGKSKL
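Purified P. pyralis luciferase, 10 nM final, with Km-level 10 uM D-luciferin and 10 uM ATP in 50 mM Tris acetate pH 7.5, 10 mM Mg acetate, 0.01% Tween-20, 0.05% BSA; 6-point qHTS titration about 60 µM downward; luminescence read.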
NPC1 prom act: qHTS Assay for NPC1 Promoter Activators; Huh7 NPC1 promoter luciferase reporter, 24 h; Potency, µM (series often up to 9.22 µM), most hits filed as activators; 320,000 compounds, 2.4% hits; AID 485313, 2010; note: nearly all actives have a fitted effect of over 60% in size
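Luciferase expression driven by the NPC1 promoter was measured in stably transfected Huh7 cells after a 24 h compound incubation, using a luciferase reagent and a luminescence read.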
Numbers stand for hits; 0 = inactive; ? = inconclusive; - = no result given; [ ] = remark or other dose. Calls come from the whole dose curve; as a rule, active = well fitted curve in the direction sought with a large enough effect; inconclusive = small, poorly fitted or top-dose-only effect, or another doubt; inactive = no such curve, though single readings can be large; an effect the other way counts as inactive or inconclusive.

SMILES	ELG1 genotox	Rab9 promoter act	SMN2 splice up	ELG1 repair inh	FLuc modulator	NPC1 prom act
COc1ccc(-c2nnc(-c3ccc(N)cc3)o2)cc1	7.3µM	?	13µM	?	3.4µM	?
Cc1cccc(C(=O)Nc2ccc3c(c2)ncn3C)c1	?	1.26µM	-	?	9.53µM	1.58µM
O=S(=O)(c1cccc(-c2csc(N/N=C/c3ccco3)n2)c1)N1CCOCC1	0	0	-	23µM	?	0
CCCOc1cccc(C(=O)Nc2cccnc2)c1	0	0	0	0	?	0
O=C(NCc1ccccn1)Nc1ccccc1	?	1.58µM	-	?	13.5µM	?
CC(=O)Nc1c(N)c2ccccc2oc1=O	0	0	0	0	0	0
O=c1c2ccccc2nc2ccc(N3CCOCC3)nn12	?	?	?	?	17µM	?
Cc1ccc(SCC(=O)Nc2ccc(N3CCN(C)CC3)c(F)c2)c(C)c1	0	0	0	0	12µM	0
COc1ccccc1CNC(=O)c1ccc(-c2ccccc2Cl)o1	0	0	0	0	?	0
COc1ccc(Cn2c(=O)c3oc4ccccc4c3n(Cc3cccc(C)c3)c2=O)cc1	-	-	-	-	0	-
Clc1ccc(/C=N/c2c(-c3ccco3)nc3ccccn23)cc1	?	?	0	0	15µM	0
CC1(C)CC(/C=C/c2ccccc2)=Nc2ccccc2N1	0	?	-	?	4.3µM	?
CCCCCCCCC1=NCCc2c1[nH]c1ccccc21	0	0	-	0	0	0
O=S(=O)(Nc1cccnc1Cl)c1ccc(F)cc1	0	0	-	0	0	0
CC(=O)O[C@H]1[C@@H](O)[C@H](O)[C@H](Oc2c(O)c(C)c3c4c2[C@@H](C)CC[C@@H]4[C@@H](C)C[C@H]3C=C(C)C)O[C@H]1C	0	-	-	0	-	-
COc1ccc(C(=O)N/N=C/c2ccccc2OC(=O)c2ccccc2)cc1	21µM	0	-	?	?	?
O=C(Cn1nnc2ccccc21)c1ccc(Br)cc1	0	?	-	?	24µM	0
O=C(O)C1C(C(=O)O)C(C(=O)O)C1C(=O)O (stereo not given)	-	-	0[9.22 µM]	-	-	-
c1ccc(Oc2ccc(-c3ccnc4ncnn34)cc2)cc1	0	0	0	?	0	0
O=C(Nc1cccs1)Nc1cccnc1Cl	0	0	-	?	?	0
CC1(C)Cc2ccccc2C(/C(C#N)=N/O)=N1	0	0	0	0	?	0
CCCN1CCN(CCCNC(=O)Cn2c(-c3cccs3)cc3cc(Cl)ccc32)CC1	-	-	-	-	0	-
COc1cc(-c2cc(C(=O)Nc3cc(S(=O)(=O)N4CCOCC4)ccc3O)c3ccccc3n2)cc(OC)c1OC	0	-	-	15µM	-	-
O=C(N/N=C\c1ccc(Cl)s1)c1cccs1	0	?	0	?	17µM	0
COc1ccc(NC(=O)CC2C(=O)N(c3ccccc3)C(=O)N2Cc2cccnc2)cc1 (stereo not given)	-	-	-	-	0	-
SMILES	ELG1 genotox	Rab9 promoter act	SMN2 splice up	ELG1 repair inh	FLuc modulator	NPC1 prom act
O=C(CCC1CCCN(C(=O)c2ccc3c(c2)OCCO3)C1)NCc1ccccc1F (stereo not given)	?	2.82µM	-	?	16.9µM	0
O=C(N/N=C/c1ccccc1)NC1CCCCC1	0	0	0	?	?	0
O=C(O)CCC(=O)NCc1cn(-c2ccccc2)nc1-c1cccc(Br)c1	0	0	0	0	?	0
COc1ccc(CN2CCNC(=O)C2CC(=O)NCCSc2nccn2C)cc1OC (stereo not given)	0	0	-	0	0	0
CSc1nc(N)nc2c1ncn2CC(=O)NCc1ccccc1	0	-	-	0	-	-
COc1ccc(-c2csc(Nc3ccccn3)n2)cc1OC	2.3µM	2µM	-	?	6.7µM	1.8µM
CCCc1cc(C(=O)NCc2ccco2)no1	?	?	0	?	?	0
C[C@H](CO)N1C[C@H](C)[C@@H](CN(C)Cc2ccc(Cl)c(Cl)c2)Oc2c(NS(=O)(=O)c3cn(C)cn3)cccc2C1=O	0	-	-	0	-	-
O=C(CCc1nc2ccccc2c(=O)[nH]1)Nc1nnc(SCc2ccc(Cl)cc2)s1	0	0	-	0	0	0
CC(=O)Oc1ccc(Cl)cc1/C=C/c1ccc2ccccc2n1	0	?	14.1µM	?	5.36µM	3.16µM
CC(NC(=O)c1ccc(Cn2c(SCc3ccccc3)nc3cccnc32)cc1)c1ccccc1 (stereo not given)	-	-	-	-	0	-
CCCc1nn(C)c(C(=O)Nc2ccccc2)c1Cl	?	1.12µM	0	?	7.57µM	3.55µM
CCCc1cc(C(=O)NCc2cccnc2)no1	0	0	0	?	0	0
CCNC(=O)COC(=O)c1ccc(-c2nc3ccccc3s2)s1	?	?	13µM	?	1.3µM	0
CC1CCN(c2ccc(-c3cccc(NC(=O)C(F)(F)F)c3)nn2)CC1	0.13µM	0.316µM	-	?	0.239µM	?
COCCn1c(-c2ccc(-c3ccc([N+](=O)[O-])cc3Br)o2)nc2c1c(=O)[nH]c(=O)n2CC(C)C	0	0	0	10.3µM	0	0
CCN(CC)S(=O)(=O)c1cc(NC(=O)C(C)N2CCN(Cc3ccc4c(c3)OCO4)CC2)ccc1C (stereo not given)	0	0	0	?	0	0
Cc1nc(N2CCCCC2)sc1C(=O)c1ccc(Cl)c([N+](=O)[O-])c1	0	0	0	18µM	0	0
CN(C)c1ccc(C=Nc2ccccc2)cc1	0	0	0	?	0.426µM	0
Cc1ccc(/C=[N+](\[O-])c2ccc(N(C)C)cc2)c2nsnc12	0	1.1µM	10µM	?	1.3µM	?
COc1ccc(NC(=O)c2cc(C(C)C)on2)cc1OC	?	0	0	?	?	0
CC(C)CN1C(=O)c2ccc(NC(=O)c3ccccc3F)cc2C1=O	?	?	0	?	12µM	0
O=C1/C(=C\c2ccncc2)CCc2ccccc21	0	0	-	?	9.53µM	0
